SMILES strings stand for the structures. Where “and” joins values, the source holds several entries; their conditions need not be identical. Identical values can stand only once. Records with an inconclusive call do not appear. Where a call stands in place of a potency, no number is given. Some compounds were tested as several samples or in several runs, with calls that do not always agree. Calls of active or inactive are those of the source. Unless noted, the call rests on the fitted dose curve; in most records, active means well fitted cell-killing curve with a large enough effect in the repeat runs; inconclusive means weak or mixed curves, or effect the other way; inactive means flat fitted curve, though single readings scatter.

The record followed here is PubChem BioAssay (Tox21).
Potency means the concentration at half of the fitted maximal effect.

Chain of Estrogen receptor beta (Homo sapiens) (Q92731 whole entry, looked up): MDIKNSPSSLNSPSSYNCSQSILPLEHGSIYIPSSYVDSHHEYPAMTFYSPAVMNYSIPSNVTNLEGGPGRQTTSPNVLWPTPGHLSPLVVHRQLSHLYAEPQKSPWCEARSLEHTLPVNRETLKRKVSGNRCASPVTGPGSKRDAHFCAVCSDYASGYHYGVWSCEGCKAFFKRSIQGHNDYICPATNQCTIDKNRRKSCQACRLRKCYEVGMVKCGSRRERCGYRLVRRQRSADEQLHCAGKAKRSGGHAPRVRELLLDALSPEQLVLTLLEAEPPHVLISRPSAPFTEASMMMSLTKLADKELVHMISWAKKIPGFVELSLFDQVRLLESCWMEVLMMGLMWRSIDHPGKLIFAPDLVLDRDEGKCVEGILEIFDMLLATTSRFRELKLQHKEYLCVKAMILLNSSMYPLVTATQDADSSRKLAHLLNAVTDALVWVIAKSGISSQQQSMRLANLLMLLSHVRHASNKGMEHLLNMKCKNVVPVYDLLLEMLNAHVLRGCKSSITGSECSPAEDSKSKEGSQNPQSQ

The first experiment concerns the target Estrogen receptor beta (Homo sapiens) (UniProt Q92731). Kind of experiment: qHTS assay to identify small molecule antagonists of the estrogen receptor beta (ER-beta) signaling pathway (AID 1259378; active means well fitted inhibition curve with a large enough effect in the signal ratio in the repeat runs, not every such curve was filed as active; the % refers to the signal ratio). The settings on record: ER-beta-UAS-bla HEK293T, beta-lactamase FRET ratio, 16 h; series mostly up to 92.4 µM. In a few lines: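 Antagonist mode: compounds added to beta-lactamase reporter HEK293T ER-beta-UAS cells stimulated with E2 (1nM final), 16 hr at 37C. LiveBLAzer B/G FRET substrate, 2 hours room temperature, fluorescence read-out.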
On the technique in general: qHTS replaces the single test concentration by a dilution series.
`c1ccc2c(c1)Oc1ccccc1S2`: the Potency result is “inactive”.

On to `Cc1cc2nc3c(=O)[nH]c(=O)nc-3n(C[C@H](O)[C@H](O)[C@H](O)CO)c2cc1C`, for which the activity, negative = inhibition was -6.01% [at 19 µM] (inactive).

In the case of `COC(=O)c1ccccc1`, the Potency result is “inactive”.

Consider `O=C1c2cccc(O)c2C(=O)c2c(O)cccc21`, for which the Potency result was “inactive”.

For the molecule `C[Si](C)(C)O[Si](C)(C)C`, the Potency entry was “inactive”.

For `O=C=Nc1ccc(Cc2ccc(N=C=O)cc2)cc1`, the Potency entry was “inactive”.

Consider `NNc1ccc(C(=O)O)cc1`, for which the Potency entry was “inactive”.

Turning to `CCCCCCCCCC(=O)OC`, the Potency entry was “inactive”.

As for `c1ccncc1`, the Potency result was “inactive”.

As to `S=C(NC1CCCCC1)NC1CCCCC1`, the Potency is 6.11 µM (active).

Regarding `c1ccc(Nc2ccccc2)cc1`, the Potency was 24.3 µM (active) and inactive.

Consider `Cn1cnc([N+](=O)[O-])c1Sc1ncnc2nc[nH]c12`, for which the Potency result is “inactive”.

As for `CCOC(=O)C(C#N)=C(c1ccccc1)c1ccccc1`, the Potency is 4.33 µM (active) and 5.31 µM (active).

On to `CN(C)c1nc(N(C)C)nc(N(C)C)n1`, for which the Potency result was “inactive”.

As to `C/C=C/C(=O)O`, the Potency entry is “inactive”.

`CC(=O)CC/C=C(\C)CCC=C(C)C`: the Potency result was “inactive”.

As to `CCCCOCCOCCO`, the Potency result is “inactive”.

`COc1ccccc1/C=C/C=O`: the Potency is 55.9 µM (active) and 54.5 µM (active).

For `C[C@]12CC[C@H]3[C@@H](CCC4=CC(=O)CC[C@@]43C)[C@@H]1CC[C@@H]2C(=O)CO`, the Potency result was “inactive”.

Consider `CC(=O)O[C@]1(C(C)=O)CC[C@H]2[C@@H]3C=C(Cl)C4=CC(=O)[C@@H]5C[C@@H]5[C@]4(C)[C@H]3CC[C@@]21C`, for which the Potency is 54.5 µM (active).

In the case of `CCCCOCCOCCOCCO`, the Potency entry was “inactive”.

As to `CC1=CC2C3CC(C=C3C)C2C1` (centres undefined), the Potency entry was “inactive”.

System in another experiment: not listed separately
As to the kind of experiment: qHTS assay to identify small molecule agonists of the androgen receptor (AR) signaling pathway in the presence of an antagonist - cell viability counter screen (AID 1259379). Further: nearly all actives have a fitted effect of over 25% in size. Particulars: MDA-kb2 viability, CellTiter-Fluor, 16 h; series mostly up to 92.4 µM. The essentials:
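Cells: MDA-kb2 (MMTV-luc, AR and GR elements), 3,000/well, 5 hr settle. Added: nilutamide 3.0uM final, then compounds (15 conc.). Incubation: 16 hr, 37C, no CO2. Read-out: CellTiter-Fluor, 1 hr, fluorescence.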
Take `c1ccc2c(c1)Oc1ccccc1S2`: the Potency entry is “inactive”.

In the case of `C#C[C@]1(O)CC[C@H]2[C@@H]3CCc4cc(OC)ccc4[C@H]3CC[C@@]21C`, the Potency result was “inactive”.

For the molecule `COC(=O)c1ccccc1`, the Potency result was “inactive”.

As for `CC(C)OC=O`, the Potency result was “inactive”.

Turning to `Cc1ccc(C(=O)c2cc(O)c(O)c([N+](=O)[O-])c2)cc1`, the Potency was 54.5 µM (active) and 29.8 µM (active).

Consider `C[Si](C)(C)O[Si](C)(C)C`, for which the Potency entry was “inactive”.

With `O=C=Nc1ccc(Cc2ccc(N=C=O)cc2)cc1`, the Potency entry is “inactive”.

As to `CN(C)C(=N)N=C(N)N`, the Potency entry is “inactive”.

For `NNc1ccc(C(=O)O)cc1`, the Potency result was “inactive”.

For the molecule `CCCCCCCCCC(=O)OC`, the Potency entry was “inactive”.

As for `c1ccncc1`, the Potency entry is “inactive”.

Consider `Cc1c(OCC(F)(F)F)ccnc1CS(=O)c1nc2ccccc2[nH]1` (centres undefined), for which the Potency result was “inactive”.

Regarding `O=C(/C=C/C=C/c1ccc2c(c1)OCO2)N1CCCCC1`, the Potency entry was “inactive”.

`COC(=O)Nc1nc2ccc(S(=O)c3ccccc3)cc2[nH]1` (centres undefined): the Potency entry was “inactive”.

For the molecule `S=C(NC1CCCCC1)NC1CCCCC1`, the Potency result is “inactive”.

Take `O=C(COc1ccc(Cl)cc1)N1CCN(Cc2ccc3c(c2)OCO3)CC1`: the Potency was 68.6 µM (active) and inactive.

As to `c1ccc(Nc2ccccc2)cc1`, the Potency was 43.2 µM (active) and inactive.

In the case of `CCC(C)(O)CCCC(C)C` (centres undefined), the Potency entry was “inactive”.

In the case of `Cn1cnc([N+](=O)[O-])c1Sc1ncnc2nc[nH]c12`, the Potency result is “inactive”.

Regarding `CCOC(=O)C(C#N)=C(c1ccccc1)c1ccccc1`, the Potency entry is “inactive”.

For `O=C(c1ccccc1)c1ccc(O)cc1O`, the Potency entry was “inactive”.

Turning to `CN(C)c1nc(N(C)C)nc(N(C)C)n1`, the Potency result was “inactive”.

As to `CC(C)=CCC/C(C)=C\CO`, the Potency result is “inactive”.

With `C/C=C/C(=O)O`, the Potency result is “inactive”.

`CC(=O)CC/C=C(\C)CCC=C(C)C`: the Potency entry is “inactive”.

Regarding `Nc1ccc(Cl)cc1Cl`, the Potency entry was “inactive”.

In the case of `Brc1cc(Oc2cc(Br)c(Br)c(Br)c2Br)c(Br)c(Br)c1Br`, the Potency entry is “inactive”.

For `OC1CCCCCCCCCCC1`, the Potency entry was “inactive”.

For the molecule `CCCCOCCOCCO`, the Potency entry was “inactive”.

Turning to `C[C@]12CC[C@H]3[C@@H](CCC4=CC(=O)CC[C@@]43C)[C@@H]1CC[C@@H]2C(=O)CO`, the Potency entry is “inactive”.

Turning to `CC(=O)O[C@]1(C(C)=O)CC[C@H]2[C@@H]3C=C(Cl)C4=CC(=O)[C@@H]5C[C@@H]5[C@]4(C)[C@H]3CC[C@@]21C`, the Potency entry is “inactive”.

For the molecule `CCCCOCCOCCOCCO`, the Potency entry was “inactive”.

In the case of `CC1=CC2C3CC(C=C3C)C2C1` (centres undefined), the Potency entry is “inactive”.

Regarding `CC(C)(C)NC(=O)[C@H]1CC[C@H]2[C@@H]3CC[C@H]4NC(=O)C=C[C@]4(C)[C@H]3CC[C@]12C`, the Potency result is “inactive”.

In the case of `O=C1OC2(c3cc(Br)c(O)c(Br)c3Oc3c2cc(Br)c(O)c3Br)c2c(Cl)c(Cl)c(Cl)c(Cl)c21`, the Potency was 21.7 µM (active) and 16.6 µM (active).

System in a further experiment: not listed separately
Kind of experiment: qHTS assay to identify small molecule agonists of the estrogen receptor beta (ER-beta) signaling pathway - cell viability counter screen (AID 1259380). Further: nearly all actives have a fitted effect of over 30% in size. Particulars: ER-beta-bla HEK293T viability, CellTiter-Glo luminescence, 16 h; series mostly up to 92.4 µM. The essentials:
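HEK293T ER-beta-UAS-bla; 2% CS-FBS; 6 hr pre-plate, 16 hr cpd at 37C/5% CO2; LiveBLAzer read first, then CellTiter-Glo 30 min RT, luminescence.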
Take `c1ccc2c(c1)Oc1ccccc1S2`: the Potency entry was “inactive”.

Consider `C#C[C@]1(O)CC[C@H]2[C@@H]3CCc4cc(OC)ccc4[C@H]3CC[C@@]21C`, for which the Potency is 21.7 µM (active).

For `Cc1cc2nc3c(=O)[nH]c(=O)nc-3n(C[C@H](O)[C@H](O)[C@H](O)CO)c2cc1C`, the Potency result was “inactive”.

With `COC(=O)c1ccccc1`, the Potency result was “inactive”.

As to `CC(C)OC=O`, the Potency result was “inactive”.

With `Cc1ccc(C(=O)c2cc(O)c(O)c([N+](=O)[O-])c2)cc1`, the Potency result was “inactive”.

For the molecule `C[Si](C)(C)O[Si](C)(C)C`, the Potency result was “inactive”.

Turning to `O=C=Nc1ccc(Cc2ccc(N=C=O)cc2)cc1`, the Potency result was “inactive”.

On to `CN(C)C(=N)N=C(N)N`, for which the Potency entry was “inactive”.

Take `NNc1ccc(C(=O)O)cc1`: the Potency entry was “inactive”.

`CCCCCCCCCC(=O)OC`: the Potency entry was “inactive”.

In the case of `c1ccncc1`, the Potency entry is “inactive”.

Take `Cc1c(OCC(F)(F)F)ccnc1CS(=O)c1nc2ccccc2[nH]1` (centres undefined): the Potency entry is “inactive”.

With `COC(=O)Nc1nc2ccc(S(=O)c3ccccc3)cc2[nH]1` (centres undefined), the Potency result is “inactive”.

Take `S=C(NC1CCCCC1)NC1CCCCC1`: the Potency result is “inactive”.

On to `c1ccc(Nc2ccccc2)cc1`, for which the Potency result is “inactive”.

Turning to `CCC(C)(O)CCCC(C)C` (centres undefined), the Potency result was “inactive”.

For the molecule `Cn1cnc([N+](=O)[O-])c1Sc1ncnc2nc[nH]c12`, the Potency was 4.83 µM (active) and 8.41 µM (active).

On to `CCOC(=O)C(C#N)=C(c1ccccc1)c1ccccc1`, for which the Potency result was “inactive”.

`O=C(c1ccccc1)c1ccc(O)cc1O`: the Potency result is “inactive”.

For the molecule `CN(C)c1nc(N(C)C)nc(N(C)C)n1`, the Potency entry is “inactive”.

Consider `CC(C)=CCC/C(C)=C\CO`, for which the Potency entry was “inactive”.

On to `C/C=C/C(=O)O`, for which the Potency result was “inactive”.

In the case of `CC(=O)CC/C=C(\C)CCC=C(C)C`, the Potency result is “inactive”.

For `Nc1ccc(Cl)cc1Cl`, the Potency result is “inactive”.

Consider `Brc1cc(Oc2cc(Br)c(Br)c(Br)c2Br)c(Br)c(Br)c1Br`, for which the Potency is 6.89 µM (active) and inactive.

As for `OC1CCCCCCCCCCC1`, the Potency result is “inactive”.

Consider `CCCCOCCOCCO`, for which the Potency result is “inactive”.

Take `COc1ccccc1/C=C/C=O`: the Potency was 55.9 µM (active).

Take `CC(=O)O[C@]1(C(C)=O)CC[C@H]2[C@@H]3C=C(Cl)C4=CC(=O)[C@@H]5C[C@@H]5[C@]4(C)[C@H]3CC[C@@]21C`: the Potency result was “inactive”.

As to `CCCCOCCOCCOCCO`, the Potency result was “inactive”.

Regarding `O=C1OC2(c3cc(Br)c(O)c(Br)c3Oc3c2cc(Br)c(O)c3Br)c2c(Cl)c(Cl)c(Cl)c(Cl)c21`, the Potency result was “inactive”.
